A selection: hits, their analogues and other compounds. The true share with any hit is near 6.8%.
MK inhibit: S. pneumoniae mevalonate kinase inhibition; purified MK, PK/LDH-coupled NADH absorbance 340 nm; 0.48% of 65,000 active; inhibition, % at 10 µM; AID 555;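 active = ranked among the strongest by inhibition in the single 10 µM screen, a fixed top-ranked set picked for dose follow-up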
PMK inhibit: inhibitors of Streptococcus pneumoniae phosphomevalonate kinase. 0.49% of 65,000 active. AID 539. inhibition, % at 10 µM. purified PMK, PK/LDH-coupled NADH absorbance 340 nm;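 active = top-ranked compounds by inhibition in the single 10 µM screen, taking a fixed number of the strongest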
DPM-DC inhibit: blocks S. pneumoniae diphosphomevalonate decarboxylase | 0.49% of 65,000 active | AID 556 | purified DPM-DC, PK/LDH coupled NADH fluorescence | calls only at 10 µM;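 active = the 320 compounds with the highest percent inhibition in the single-dose primary screen, excluding strongly autofluorescent ones, cut at about 32% in these data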;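 note: kinetic rate of NADH fluorescence loss reporting ADP formed by the decarboxylase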
Abs 340nm: compound absorbs light at 340 nm; 65,000 tested, under 10 active; compound absorbance at 340 nm, fold over control; fold change at 10 µM;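 active = at 10 µM dose, initial 340 nm absorbance at least 2 fold that of control wells; inactive = change under 2 fold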;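 note: initial absorbance extrapolated from kinetic A340 decline of NADH oxidation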
NADH enzymes: inhibition of NAD/NADH coupling enzymes, library profiling; coupled PK/LDH NADH assays, four targets; IC50, µM (doses to about 10 µM); 0.02% of 65,000 active; AID 774;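 active = single-dose screening hits from any of four coupled enzyme assays that gave an IC50 when retested across doses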;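 note: the DPM-DC format reads NADH fluorescence rather than 340 nm absorbance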
Autofluor 339: intrinsic fluorescence of library compounds, ex339/em460 – biochemical, MLSMR library, data from DPM-DC assay, artefact control, profiling panel | compound autofluorescence, ex339/em460 nm, NADH buffer; stronger effect = higher value; 1 = no-compound wells, NADH background | AID 709 | 5.5% of 65,000 active | fluorescence fold increase at 10 µM;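 active = at 10 µM, mean starting fluorescence two-fold or more over control wells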;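 note: signal is the first read of a kinetic run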
Numbers stand for hits.

`COc1ccc(Cn2c(N)c(C#N)c3nc4ccccc4nc32)cc1OC` gave MK inhibit inactive, PMK inhibit inactive, Abs 340nm inactive, NADH enzymes inactive and Autofluor 339 inactive.
`CCN(CC)C(=O)c1cc2c(=O)n3cccc(C)c3nc2n1C` gave MK inhibit inactive, PMK inhibit inactive, Abs 340nm inactive, NADH enzymes inactive and Autofluor 339 4.98.
For CCOC(=O)c1cc2c(=O)n3cccc(C)c3nc2n(CCc2ccc(OC)c(OC)c2)c1=N the results were MK inhibit inactive, PMK inhibit inactive, DPM-DC inhibit inactive, Abs 340nm inactive, NADH enzymes inactive and Autofluor 339 inactive.
`Cc1cc(C(F)(F)F)nc(SCC(=O)NC2CC3CCC2C3)n1` (stereo not given) gave MK inhibit inactive, PMK inhibit inactive, DPM-DC inhibit inactive, Abs 340nm inactive, NADH enzymes inactive and Autofluor 339 inactive.
CCN(C)c1ccc(/C=N\n2nnnc2N)cc1 was read as MK inhibit inactive, PMK inhibit inactive, DPM-DC inhibit inactive, Abs 340nm inactive, NADH enzymes inactive and Autofluor 339 2.5.
`COc1ccc(CCNC(=O)CSc2nc(-c3ccco3)cc(C(F)(F)F)n2)cc1OC` gave MK inhibit inactive, PMK inhibit inactive, DPM-DC inhibit inactive, Abs 340nm inactive, NADH enzymes inactive and Autofluor 339 inactive.
`CCCCNc1cc(NC(C)=O)cc2cc(OC)c(OC)cc12` gave MK inhibit inactive, PMK inhibit inactive, Abs 340nm inactive, NADH enzymes inactive and Autofluor 339 2.13.
For COc1ccc(-c2cc(C(F)(F)F)nc(SCC(N)=O)n2)cc1 the results were MK inhibit inactive, PMK inhibit inactive, Abs 340nm inactive, NADH enzymes inactive and Autofluor 339 3.7.
CCCCn1c(SCC(=O)Nc2ccc(OC)cc2)nc2ccc(N3CCOCC3)cc2c1=O was read as MK inhibit inactive, PMK inhibit inactive, DPM-DC inhibit inactive, Abs 340nm inactive, NADH enzymes inactive and Autofluor 339 2.42.
Screening Clc1ccc2c(c1)C1OCCC1C(c1ccco1)N2 (stereo not given) returned MK inhibit inactive, PMK inhibit inactive, Abs 340nm inactive, NADH enzymes inactive and Autofluor 339 3.7.
For COCCCNc1oc(COc2ccc(Cl)cc2Cl)nc1C#N the results were MK inhibit inactive, PMK inhibit inactive, DPM-DC inhibit inactive, Abs 340nm inactive, NADH enzymes inactive and Autofluor 339 inactive.
Screening COc1ccc(C2C3=C(CCCC3=O)Nc3nc(C(F)(F)F)nn32)c(OC)c1OC (stereo not given) returned MK inhibit inactive, PMK inhibit inactive, DPM-DC inhibit inactive, Abs 340nm inactive, NADH enzymes inactive and Autofluor 339 inactive.
Cn1c(N)c(S(=O)(=O)c2ccc(Br)cc2)c2nc3ccccc3nc21 was read as MK inhibit inactive, PMK inhibit inactive, Abs 340nm inactive, NADH enzymes inactive and Autofluor 339 3.8.
For COc1ccc(OC)c(-n2c(-c3cccc(O)c3)n[nH]c2=S)c1 the results were MK inhibit 66.0, PMK inhibit inactive, DPM-DC inhibit inactive, Abs 340nm inactive, NADH enzymes inactive and Autofluor 339 inactive.
For COc1cc(CNc2ccc(N3CCOCC3)c(C(=O)O)c2)ccc1OCC(N)=O the results were MK inhibit inactive, PMK inhibit inactive, DPM-DC inhibit active, Abs 340nm inactive, NADH enzymes inactive and Autofluor 339 2.3.
`CCOC(=O)C1CCN(C(=O)CNS(=O)(=O)c2cccs2)CC1` gave MK inhibit inactive, PMK inhibit inactive, DPM-DC inhibit inactive, Abs 340nm inactive, NADH enzymes inactive and Autofluor 339 inactive.
For COc1ccc2[nH]c(=O)c(CN(Cc3nnnn3Cc3ccc(F)cc3)CC3CCCO3)cc2c1 (stereo not given) the results were MK inhibit inactive, PMK inhibit inactive, DPM-DC inhibit inactive, Abs 340nm inactive, NADH enzymes inactive and Autofluor 339 2.
For O=C(c1cncc(Br)c1)N1CCN(c2ccc(N3CCOCC3)nn2)CC1 the results were MK inhibit inactive, PMK inhibit inactive, Abs 340nm inactive, NADH enzymes inactive and Autofluor 339 2.1.
COc1ccc(-c2nc3c(=O)n(C)c(=O)[nH]c3n2CCc2ccccc2)cc1 was read as MK inhibit inactive, PMK inhibit inactive, Abs 340nm inactive, NADH enzymes inactive and Autofluor 339 3.9.
`CCC(C)NS(=O)(=O)c1ccc(NC(=O)c2c(-c3ccccc3)noc2C)cc1` (stereo not given) gave MK inhibit inactive, PMK inhibit inactive, DPM-DC inhibit inactive, Abs 340nm inactive, NADH enzymes inactive and Autofluor 339 inactive.
`N#CC(C(=O)NC1CCCCC1)c1nc2ccccc2nc1N1CCCCC1` (stereo not given) gave MK inhibit inactive, PMK inhibit 41.0, DPM-DC inhibit active, Abs 340nm inactive, NADH enzymes inactive and Autofluor 339 inactive.
For O=C(Nc1ccccc1C(=O)NCc1ccco1)c1ccco1 the results were MK inhibit inactive, PMK inhibit inactive, DPM-DC inhibit inactive, Abs 340nm inactive, NADH enzymes inactive and Autofluor 339 inactive.
`Cc1ccc(-n2sc3ccccc3c2=O)cc1S(=O)(=O)N1CCCCC1` gave MK inhibit 100.0, PMK inhibit inactive, DPM-DC inhibit active, Abs 340nm inactive, NADH enzymes inactive and Autofluor 339 inactive.
Screening Nc1ccc2c(C(F)(F)F)cc(=O)oc2c1 returned MK inhibit inactive, PMK inhibit inactive, Abs 340nm inactive, NADH enzymes inactive and Autofluor 339 3.73.
COc1ccccc1-c1c(C)oc2c(CN3CCN(C)CC3)c(O)ccc2c1=O was read as MK inhibit inactive, PMK inhibit inactive, Abs 340nm inactive, NADH enzymes inactive and Autofluor 339 2.4.
CCOC(=O)C1=C(C)NC(=O)NC1c1c(OCC(=O)N2CCCCC2)ccc2ccccc12 (stereo not given) was read as MK inhibit inactive, PMK inhibit inactive, DPM-DC inhibit inactive, Abs 340nm inactive, NADH enzymes inactive and Autofluor 339 inactive.
For Cc1c(-c2ccccc2)[n+](=O)c(-c2ccco2)c(C)n1[O-] the results were MK inhibit inactive, PMK inhibit inactive, DPM-DC inhibit inactive, Abs 340nm inactive, NADH enzymes inactive and Autofluor 339 inactive.
`COc1ccc(CCN2C(=O)C(O)=C(C(=O)c3ccco3)C2c2cccs2)cc1OC` (stereo not given) gave MK inhibit inactive, PMK inhibit inactive, DPM-DC inhibit inactive, Abs 340nm inactive, NADH enzymes inactive and Autofluor 339 inactive.
`Cc1cc(NC(=O)C(C)(C)C)no1` gave MK inhibit inactive, PMK inhibit inactive, DPM-DC inhibit inactive, Abs 340nm inactive, NADH enzymes inactive and Autofluor 339 inactive.
COc1cc(-c2nc3cnccn3c2Nc2ccccc2)ccc1O was read as MK inhibit inactive, PMK inhibit inactive, Abs 340nm inactive, NADH enzymes inactive and Autofluor 339 2.11.
CC(NC(=O)OCc1ccccc1)C(=O)NCC1CCCO1 (stereo not given) was read as MK inhibit inactive, PMK inhibit inactive, DPM-DC inhibit inactive, Abs 340nm inactive, NADH enzymes inactive and Autofluor 339 inactive.
For N#CCSc1nnc(Cc2ccc3c(c2)OCO3)o1 the results were MK inhibit inactive, PMK inhibit inactive, DPM-DC inhibit inactive, Abs 340nm inactive, NADH enzymes inactive and Autofluor 339 inactive.
COc1ccc2[nH]c(=O)c(CN(CCN(C)C)C(=O)NCc3ccccc3)cc2c1 was read as MK inhibit inactive, PMK inhibit inactive, DPM-DC inhibit inactive, Abs 340nm inactive, NADH enzymes inactive and Autofluor 339 3.8.

From PubChem BioAssay
